This is an account of results in PubChem BioAssay (NCI).

Test systems include NCI-H226 lung; NCI-H322M lung; HOP-62 NSCLC; NCI-H460 lung; HOP-92 NSCLC; NCI-H522 lung; A549/ATCC NSCLC; 786-0 renal; COLO 205 colon; DU-145 prostate; K-562 leukemia; MALME-3M melanoma; MDA-MB-231 breast; RXF 393 renal; SF-268 CNS; SF-295 CNS; SF-539 CNS; UACC-257 melanoma; M14 melanoma; HCT-15 colon.
What all share (experiment): NCI-60 one-dose screen, 48 h (100 = growth as untreated, 0 = no growth, -100 = all killed)
What all share (conditions): 10 µM unless noted

Structures are written as SMILES. The panel holds about 83,000 compounds, 20% with a hit somewhere; the sample as a whole holds those more often.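 Single-dose data. Exposure time 48 hours. Values below 10 considered active.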 A number with no mark means an inactive call. Activity calls are given as the source filed them.

For the compound `COC(=O)C1CN(S(=O)(=O)/N=C2\NC(=O)NC2=C(Cl)Cl)C1`, the growth in the assay on NCI-H226 lung is 106%; in the assay with NCI-H322M lung it was 102%; in the assay on HOP-62 NSCLC it was 109%; in the assay on NCI-H460 lung it was 108%; with HOP-92 NSCLC, 98.9%; in the assay on NCI-H522 lung, 99.1%. In addition, the growth is 101% in the assay with A549/ATCC NSCLC; 104% with 786-0 renal; 124% in the assay on COLO 205 colon; 116% in the assay on DU-145 prostate; 101% in the assay with K-562 leukemia; 104% in the assay on MALME-3M melanoma. For the same compound, the growth is 106% in the assay on MDA-MB-231 breast; 123% in the assay with RXF 393 renal; 103% in the assay with SF-268 CNS; 104% with SF-295 CNS; 101% in the assay on SF-539 CNS; 101% in the assay with UACC-257 melanoma. The growth in the assay on M14 melanoma was 101%; with HCT-15 colon, 107%.
Turning to `CC(C)(C)Nc1nc2c(OCCc3ccccc3)cccn2c1-c1cccc(F)c1`, the growth with NCI-H226 lung was -7.74% (active); in the assay on NCI-H322M lung, 20.1%; with HOP-62 NSCLC it was -33.2% (active); in the assay with NCI-H460 lung it was -11% (active); with HOP-92 NSCLC, -27% (active); in the assay with NCI-H522 lung, -0.543% (active). Besides, the growth with A549/ATCC NSCLC is 12.3%; with 786-0 renal, 5.13% (active); in the assay on COLO 205 colon it was -75% (active); in the assay with DU-145 prostate, 22.7%; in the assay on K-562 leukemia, 1.65% (active); with MALME-3M melanoma it was -10.8% (active). Besides, the growth in the assay on MDA-MB-231 breast was -40.9% (active); in the assay with RXF 393 renal, -43% (active); with SF-268 CNS it was 18.8%; with SF-295 CNS it was -38.2% (active); in the assay on SF-539 CNS, -62.6% (active); in the assay with UACC-257 melanoma, 1.34% (active). Moreover, the growth in the assay on M14 melanoma was -3.59% (active); with HCT-15 colon it was -60.2% (active).
`Cn1c(SCC(=O)Nc2ccc(-c3nc4ccc([N+](=O)[O-])cc4[nH]3)cc2)nc2ccccc2c1=O`: the growth in the assay on NCI-H226 lung was 37.9%; in the assay on NCI-H322M lung, 68.6%; with HOP-62 NSCLC, 94.9%; in the assay with NCI-H460 lung, 82.3%; in the assay with HOP-92 NSCLC, 59.5%; with NCI-H522 lung, 74.1%. Also, the growth is 89.5% in the assay with A549/ATCC NSCLC; 81.5% with 786-0 renal; 98.4% in the assay on COLO 205 colon; 90.6% with DU-145 prostate; 93.6% in the assay with K-562 leukemia; 87.3% in the assay with MALME-3M melanoma. For the same compound, the growth in the assay with MDA-MB-231 breast was 78.5%; in the assay with RXF 393 renal it was 73.1%; with SF-268 CNS, 83.3%; with SF-295 CNS, 77.1%; in the assay on SF-539 CNS, 78.1%; in the assay with UACC-257 melanoma it was 87.3%. In addition, the growth is 96.3% with M14 melanoma and 78.2% in the assay with HCT-15 colon.
With `CC(=O)Oc1ccccc1C(=O)Nc1cc(C(C)C)ccc1C`, the growth was 9.84% (active) with NCI-H226 lung; 11.7% with NCI-H322M lung; 19.6% in the assay with HOP-62 NSCLC; 9.6% (active) in the assay with NCI-H460 lung; -19.5% (active) in the assay with HOP-92 NSCLC; 4.56% (active) in the assay with NCI-H522 lung. Also, the growth in the assay on A549/ATCC NSCLC is 13.1%; in the assay on 786-0 renal it was 25.6%; with COLO 205 colon, 92.7%; with DU-145 prostate, 23.1%; with K-562 leukemia it was 7.45% (active); in the assay on MALME-3M melanoma it was -6.69% (active). Besides, the growth was 7.22% (active) in the assay on MDA-MB-231 breast; -2.41% (active) in the assay on RXF 393 renal; 19.8% in the assay on SF-268 CNS; 11.3% with SF-295 CNS; 15.6% in the assay with SF-539 CNS; -9.44% (active) with UACC-257 melanoma. Further, the growth in the assay with M14 melanoma is 33.2%; in the assay on HCT-15 colon it was 14%.
With `CNC(=O)c1cc(-c2ccc(NC(=O)Nc3ccc(N4CCOCC4)c(C(F)(F)F)c3)cc2)nc2cccnc12`, the growth with NCI-H226 lung is 54.8%; in the assay with NCI-H322M lung, 71.7%; with HOP-62 NSCLC, 80.6%; with NCI-H460 lung, 23.9%; with HOP-92 NSCLC, 57.2%; in the assay with NCI-H522 lung, 65.5%. For the same compound, the growth was 51.6% with A549/ATCC NSCLC; 25.9% in the assay with 786-0 renal; 84.7% in the assay on COLO 205 colon; 69.6% in the assay with DU-145 prostate; 34.3% with K-562 leukemia; 60.7% in the assay on MALME-3M melanoma. For the same compound, the growth was 63.9% in the assay with MDA-MB-231 breast; -15.9% (active) in the assay with RXF 393 renal; 80.2% with SF-268 CNS; 9.49% (active) in the assay with SF-295 CNS; 30.1% in the assay with SF-539 CNS; 89.2% in the assay with UACC-257 melanoma. Further, the values for the growth in the assay on M14 melanoma and in the assay with HCT-15 colon were 77.2% and 33.5%, respectively.
For `O=C(c1ccc(O)cc1)C1[C@H](c2ccc(Cl)cc2)[C@@H](c2ccccc2)NC12C(=O)Nc1ccc(Cl)cc12` (stereo not given in full), the growth in the assay on NCI-H226 lung was 42.3%; in the assay with NCI-H322M lung, 61.2%; in the assay on HOP-62 NSCLC it was 64.6%; in the assay on NCI-H460 lung, 20.6%; in the assay on HOP-92 NSCLC, 35.2%; with NCI-H522 lung it was 71.7%. The growth in the assay with A549/ATCC NSCLC was 33.5%; with 786-0 renal, 52.3%; in the assay with COLO 205 colon, 61%; with DU-145 prostate it was 52.4%; with K-562 leukemia it was 28.1%; with MALME-3M melanoma, 74.5%. In addition, the growth in the assay on MDA-MB-231 breast is 48.6%; in the assay with RXF 393 renal, 27.7%; with SF-268 CNS it was 37.7%; with SF-295 CNS it was 41.1%; with SF-539 CNS, 66.4%; with UACC-257 melanoma it was 62.9%. The growth in the assay on M14 melanoma is 47.7%; with HCT-15 colon, 28.9%.
Regarding `CS(=O)(=O)c1ccc(-c2nc3ccccn3c2C=Nc2ccc(Cl)cc2)cc1`, the growth in the assay on NCI-H226 lung is 102%; in the assay on NCI-H322M lung, 76.7%; with HOP-62 NSCLC, 82.8%; with NCI-H460 lung it was 57.7%; in the assay with HOP-92 NSCLC it was 98.5%; in the assay on NCI-H522 lung it was 58.6%. The growth in the assay with A549/ATCC NSCLC was 72.1%; with 786-0 renal, 69.5%; in the assay with COLO 205 colon it was 99.6%; in the assay with DU-145 prostate, 61.3%; with K-562 leukemia, 23.6%; in the assay on MALME-3M melanoma it was 93.6%. Besides, the growth with MDA-MB-231 breast is 85.5%; in the assay with RXF 393 renal, 105%; with SF-268 CNS it was 75.4%; in the assay on SF-295 CNS, 87.9%; in the assay with SF-539 CNS it was 84.1%; with UACC-257 melanoma, 88.4%. For the same compound, the growth with M14 melanoma is 43.8%; with HCT-15 colon it was 34.3%.
